Source: publication PMC5540273 (PLoS ONE, 2017)

What was measured:
Conditions in all cases: concentration: 1 μM, replicates: in singlicate; n = 1
[1] = tested on: T1, PYK2
T1 construct: gene PTK2B

[2] = tested on: QSK
[3] = tested on: RAF1
[4] = tested on: RET
[5] = tested on: RIOK1
[6] = tested on: RIOK2
[7] = tested on: RIOK3
[8] = tested on: RIPK1
[9] = tested on: RIPK2
[10] = tested on: RIPK4
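Also: KINOMEscan kinase panel screen.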

Structure (SMILES)	%Inh [1] [%]	%Inh [2] [%]	%Inh [3] [%]	%Inh [4] [%]	%Inh [5] [%]	%Inh [6] [%]	%Inh [7] [%]	%Inh [8] [%]	%Inh [9] [%]	%Inh [10] [%]
COc1ccc(COc2cc(-n3cnc4ccccc43)sc2C(N)=O)cc1 [GSK1024304]	0	0	4	26	0	80	0	4	0	0
O=C(NCCNc1ccnc(Nc2ccc(F)cc2)n1)Nc1ccccc1F [GSK1379880]	16	0	22	5	17	5	0	0	1	11
Cc1c2ccc(N(C)c3ccnc(Nc4cccc(S(N)(=O)=O)c4)n3)cc2nn1Cc1ccccc1.Cl.Cl [GW787226]	9	0	94.5	99.9	0	15	0	36	95.9	0
Cl.Oc1cccc(Nc2ccnc3cc(-c4ccncc4)ccc23)c1 [GW494601]	0	63	22	99.9	0	0	0	15	83	47
CN1c2ccc(NCc3ccc(F)cc3)cc2-c2c(cnn2C)S1(=O)=O	0	10	1	0	10	0	0	3	0	0
CC(=O)Nc1ccc(COc2ccc(Nc3ccnc4cc(-c5ccccn5)ccc34)cc2)cc1.Cl [GW440148]	0	0	5	2	13	0	35	22	93.2	19
COc1ccc(Nc2nccc(N3CCC(NC(=O)Nc4cc(C)ccc4C)C3)n2)cc1 (centres unmarked) [GSK1379741]	7	1	13	52	25	0	0	0	14	8
[2H]C([2H])(c1cccc(C(F)(F)F)c1C)n1ccn2c(=O)nc(N3CCOCC3)cc12 [GSK2336394]	4	0	10	14	23	6	0	0	7	5
COCCNC(=O)c1ccc(-c2cc(C(=O)NC3CC3)cc(F)c2C)cc1 [GW868318]	4	26	7	0	0	7	0	0	8	47
Cc1ccc(C(=O)NCC(N)=O)cc1-n1c(C)cc(OCc2ccc(F)cc2F)c(Br)c1=O	15	0	37	5	1	0	0	13	0	0
O=c1cc(N2CCOCC2)nc2n(Cc3cccc(Cl)c3Cl)c(C3CC3)nn12 [GSK2358994]	0	0	0	8	13	25	37	0	0	16
NCC(NC(=O)c1cc(-c2cn[nH]c2)c(-c2ccnc3[nH]ccc23)s1)c1ccccc1.O=C(O)C(F)(F)F.O=C(O)C(F)(F)F (centres unmarked) [GSK1325775]	0	9	0	18	99.4	34	100	19	0	31
COc1cc2ncn(-c3cc(OCc4sccc4Cl)c(C(N)=O)s3)c2cc1OC [GSK448459]	0	7	12	26	91.8	13	61	0	3	15
NS(=O)(=O)CCc1cccc(Nc2nccc(-c3c(-c4cccc(NC(=O)c5c(F)cccc5F)c4)nn4ccccc34)n2)c1 [GSK336735]	29	0	92.8	99.9	38	17	26	10	97.9	4
COc1cc2c(cc1OC[C@@H](O)CO)ncc1c3ccc(C#N)cc3[nH]c21	0	8	21	52	65	0	76	0	0	0
O=C(NCCCN1CCOCC1)c1cccc(Nc2nccc(Nc3ccc(Oc4ccccc4)cc3)n2)c1 [GW663929]	0	0	0	17	31	23	36	24	100	29
O=C(Nc1cccc(-c2nn3ncccc3c2-c2ccnc(Nc3cccc(C(F)(F)F)c3)n2)c1)c1c(F)cccc1F [GSK299495]	23	9	86	64	22	0	0	8	86	15
